Only some compounds are listed: those with a hit (about 6.6% of all), similar ones and a draw of the others.
FBA Mtb inh: Mtb fructose-bisphosphate aldolase inhibition | P9WQA3 | AID 588726 | purified M. tuberculosis FBA, fluorescence read-out | inhibition, % at 1 µM | 360,000 compounds, 2.3% hits; in the data active = inhibition above about 27%;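 note: 0% = vehicle and 100% = reference inhibitor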
BoNT A protease: BoNT A light chain protease inhibition. multiplex microsphere protease substrate cleavage, flow cytometry. inhibition, % at 10 µM. 360,000 compounds, 0.17% hits. AID 588499; note: plate controls were buffer without enzyme for full effect and enzyme alone for no effect
Bead autofluor: flagged as autofluorescent in microsphere protease counterscreen; compound autofluorescence counterscreen, microsphere flow cytometry; stronger effect = higher value; fluorescence intensity (test concentration not listed); 360,000 compounds, 3.1% hits; AID 624483; in the data active = fluorescence intensity above about 16000; inconclusive = no clear call, values can overlap the other calls
GDH-TPI inh: GDH-TPI coupled enzyme inhibition counter-screen; AID 588335; inhibition, % at 4.8 µM; GDH-TPI coupled enzyme counterscreen, NADH absorbance; 360,000 compounds, 1.2% hits; in the data active = inhibition above about 30%;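 note: 0% = DMSO wells and 100% = wells lacking the enzyme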
Anthrax LF prot: blocks Bacillus anthracis lethal factor protease; P15917; multiplex microsphere protease cleavage assay, LF; inhibition, % at 10 µM; 360,000 compounds, 0.12% hits; AID 588501; note: plate controls were buffer without enzyme for full effect and enzyme alone for no effect
BoNT-F LC inh: inhibitors of Botulinum neurotoxin F light chain protease; Multiplex microsphere protease cleavage assay, flow cytometry; inhibition, % at 10 µM; 360,000 compounds, 0.22% hits; in the data active = inhibition above about 35%, passing the limit was not always enough; inconclusive = no clear call, values can overlap the other calls; note: plate controls were buffer without enzyme for full effect and enzyme alone for no effect
Active calls of the source: *. Cut-off read from the data, not from the text of the source, unless noted: active = inhibition above about 30%; inconclusive = no clear call, values can overlap the other calls; inactive = below that.

COC(=O)CSc1nc2nc(C)cc(C)n2n1 was read as FBA Mtb inh 7, BoNT A protease -1, Bead autofluor 6425, GDH-TPI inh -13, Anthrax LF prot -4 and BoNT-F LC inh 3.
`COc1cccc(CNC(=O)CCCc2cn(C)c3ccccc23)c1` gave FBA Mtb inh 3, BoNT A protease 0, Bead autofluor 3683, GDH-TPI inh 4, Anthrax LF prot -7 and BoNT-F LC inh 4.
Screening Cc1ccc(NCC(O)C(O)C(O)CO)cc1C (stereo unspecified) returned FBA Mtb inh -1, BoNT A protease 1, Bead autofluor 20300*, GDH-TPI inh -11, Anthrax LF prot -2 and BoNT-F LC inh -2.
Cc1ccc(/C=C2\SC(=S)N(Cc3ccccc3)C2=O)o1 was read as FBA Mtb inh -3, BoNT A protease 48*, Bead autofluor 4741, GDH-TPI inh 1, Anthrax LF prot 36* and BoNT-F LC inh 11.
Screening COc1cc(/C=N/n2cnnc2-n2nc(C)cc2C)cc([N+](=O)[O-])c1O returned FBA Mtb inh -11, BoNT A protease -1, Bead autofluor 4708, GDH-TPI inh 38*, Anthrax LF prot -7 and BoNT-F LC inh -7.
Screening COc1ccccc1N1CCN(C(=O)CCCn2c(=S)[nH]c3ccccc3c2=O)CC1 returned FBA Mtb inh 2, BoNT A protease 0, Bead autofluor 3710, GDH-TPI inh 12, Anthrax LF prot -4 and BoNT-F LC inh 1.
For O=C(Nc1ccccc1N1CCCC1)c1ccccc1F the results were FBA Mtb inh -1, BoNT A protease 1, Bead autofluor 3527, GDH-TPI inh 1, Anthrax LF prot -2 and BoNT-F LC inh 10.
COc1cc2[nH]c(=S)n(C3CCCC3)c(=O)c2cc1OC was read as FBA Mtb inh -2, BoNT A protease -1, Bead autofluor 23713*, GDH-TPI inh -1, Anthrax LF prot -1 and BoNT-F LC inh -1.
For CSCCNC(=O)C1(C)CCN1C(=O)c1cc(C)n(C)n1 (stereo unspecified) the results were FBA Mtb inh -2, BoNT A protease 0, Bead autofluor 3512, GDH-TPI inh -5, Anthrax LF prot 4 and BoNT-F LC inh -5.
For Cc1ccc(-n2c(O)c(C=Nc3ccccc3-c3n[nH]c(=S)[nH]c3=O)c3ccccc3c2=O)cc1C the results were FBA Mtb inh 5, BoNT A protease 2, Bead autofluor 3251, GDH-TPI inh 14, Anthrax LF prot -14 and BoNT-F LC inh 9.
C[C@H](CO)N1C[C@H](C)[C@@H](CN(C)C(=O)Nc2ccccc2)Oc2ccc(NC(=O)Nc3ccccc3)cc2C1=O was read as FBA Mtb inh 1, BoNT A protease 0, Bead autofluor 3871, GDH-TPI inh -5, Anthrax LF prot 1 and BoNT-F LC inh -1.
CCOc1ccc(-c2nnc(SCC(=O)N(CC)CC)n2N)cc1 was read as FBA Mtb inh 1, BoNT A protease -4, Bead autofluor 21180*, GDH-TPI inh -7, Anthrax LF prot 1 and BoNT-F LC inh -5.
CC(=O)Nc1ccc(NC(=O)Nc2ccccc2)cc1 was read as FBA Mtb inh 0, BoNT A protease -3, Bead autofluor 4000, GDH-TPI inh -5, Anthrax LF prot 16 and BoNT-F LC inh 14.
For CC1=NN(C(=O)c2cccc(Cn3nc(C)c([N+](=O)[O-])c3C)c2)C(O)(C(F)(F)F)C1 (stereo unspecified) the results were FBA Mtb inh -2, BoNT A protease -4, Bead autofluor 24994*, GDH-TPI inh -6, Anthrax LF prot 0 and BoNT-F LC inh -7.
CCOc1ccc(-c2c(C(=O)N/N=C/c3c[nH]c4ccccc34)nnn2-c2nonc2N)cc1 was read as FBA Mtb inh -2, BoNT A protease 2, Bead autofluor 4216, GDH-TPI inh 40*, Anthrax LF prot 0 and BoNT-F LC inh 5.
NC(=O)C1CCN(C(=O)COc2ccc3c(c2)oc(=O)c2ccccc23)CC1 was read as FBA Mtb inh 112*, BoNT A protease 0, Bead autofluor 5428, GDH-TPI inh 8, Anthrax LF prot -2 and BoNT-F LC inh 2.
For COc1ccc(/C=C(/NC(=O)/C=C/c2ccccc2)C(=O)NCCCCCC(=O)O)cc1 the results were FBA Mtb inh 1, BoNT A protease -1, Bead autofluor 4426, GDH-TPI inh 32*, Anthrax LF prot -7 and BoNT-F LC inh -8.
For COc1ccc(-c2nnc(NC(=O)c3ccc(S(=O)(=O)N4CCCc5ccccc54)cc3)o2)cc1 the results were FBA Mtb inh -1, BoNT A protease 0, Bead autofluor 4662, GDH-TPI inh 37*, Anthrax LF prot 0 and BoNT-F LC inh 12.
Screening CCN(CC)CCCN(Cc1cc2cc3c(cc2[nH]c1=O)OCO3)C(=S)NC returned FBA Mtb inh 14, BoNT A protease -1, Bead autofluor 3205, GDH-TPI inh 11, Anthrax LF prot -14 and BoNT-F LC inh 35*.
For O=C(Nc1cccc2cccnc12)c1ccc2c(c1)OCCO2 the results were FBA Mtb inh 1, BoNT A protease inconclusive, Bead autofluor 23021*, GDH-TPI inh 16, Anthrax LF prot -8 and BoNT-F LC inh -4.
Screening CC(C)C[C@@H]1CN(CCCC[C@H]2CNC(=O)C(=O)N2CCC2CCCCC2)C(=O)C(=O)N1Cc1ccccc1 returned BoNT A protease -1, Bead autofluor 6694, Anthrax LF prot -5 and BoNT-F LC inh -5.
Screening CCC(=O)Nc1nc2cc(OC)ccc2s1 returned FBA Mtb inh 4, BoNT A protease 1, Bead autofluor 8830, GDH-TPI inh -2, Anthrax LF prot -6 and BoNT-F LC inh -4.
For Nc1c(-c2ccccc2)cnn1-c1cccc([N+](=O)[O-])c1 the results were FBA Mtb inh -2, BoNT A protease -2, Bead autofluor 17591*, GDH-TPI inh 15, Anthrax LF prot -5 and BoNT-F LC inh -1.
c1ccc2c(c1)Cn1nnnc1-2 was read as FBA Mtb inh 135*, BoNT A protease -1, Bead autofluor 8355, GDH-TPI inh -2, Anthrax LF prot -1 and BoNT-F LC inh -3.
`COc1cc(/C=N/Nc2nc3ccccc3[nH]2)cc(OC)c1O` gave FBA Mtb inh -5, BoNT A protease 0, Bead autofluor 2623, GDH-TPI inh 23, Anthrax LF prot 1 and BoNT-F LC inh -9.
`O=C(NCCc1ccccc1)c1ncn[nH]1` gave FBA Mtb inh 1, BoNT A protease inconclusive, Bead autofluor 20498*, GDH-TPI inh 3, Anthrax LF prot 2 and BoNT-F LC inh 0.
For Cc1nc2cc(C(=O)N3c4ccccc4CC3C)ccc2s1 (stereo unspecified) the results were FBA Mtb inh 2, BoNT A protease 0, Bead autofluor 2544, GDH-TPI inh 6, Anthrax LF prot 1 and BoNT-F LC inh 2.
`CCOC(=O)c1sc(=S)n(C)c1NC(=O)c1ccccc1` gave FBA Mtb inh -2, BoNT A protease -1, Bead autofluor 10788, GDH-TPI inh 36*, Anthrax LF prot -4 and BoNT-F LC inh -11.

Screening data (PubChem BioAssay)
